Bioassay records as filed in PubChem BioAssay.
FLuc modulator – qHTS profiling assay for firefly luciferase inhibitor/activator using purifed enzyme and Km concentrations of substrates (counterscreen for miR-21 project) | 360,000 compounds, 6.9% hits | Potency, µM (highest dose often 57.5 µM), without a hit: at the highest dose activity change, negative = inhibition, most hits filed as inhibitors | purified FLuc, Km substrates, luminescence inhibition | Luciferin 4-monooxygenase (Photinus pyralis), P08659;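 note: plate controls were vehicle for no effect and reference inhibitor for full effect; nearly all actives have a fitted effect of over 55% in size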
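Biochemical qHTS of compounds, final roughly 60 µM downward over six points, against 10 nM purified firefly luciferase using Km concentrations of substrates (10 uM D-luciferin, 10 uM ATP) in Tris acetate pH 7.5 buffer; luminescence output.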
SMN2 splice enh – qHTS Assay for Enhancers of SMN2 Splice Variant Expression; HEK293 SMN2-luciferase splicing reporter, luminescence, 30-36 h; Potency, µM (top dose mostly 46.1 µM), for inactives: at the top dose activity change, positive = activation, actives largely listed as activators; 210,000 compounds, 2.8% hits; AID 1458, 2008; note: % of control where 0% means no effect; nearly all actives have a fitted effect of over 55% in size
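qHTS luciferase splicing reporter: luminescence rises when SMN2 exon 7 is included in transfected HEK293 cells. Compound exposure lasted 30-36 h at 37C, with 4.5 mM final sodium butyrate as control, followed by a ONE-Glo read.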
NPC1 promoter act – qHTS Assay for NPC1 Promoter Activators; Huh7 NPC1 promoter luciferase reporter, 24 h; Potency, µM (doses to about 9.22 µM), for the others: at the top dose activation, most hits filed as activators; 320,000 compounds, 2.4% hits; AID 485313, 2010; note: % of control where 0% means no effect; nearly all actives have a fitted effect of over 60% in size
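Compounds in DMSO were transferred onto Huh7 NPC1-luciferase reporter cells pre-incubated 2 h; after 24 h at 37 °C, Amplite reagent was dispensed and luminescence recorded 10 min later.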
ELG1 repair inh – qHTS screen for small molecules that inhibit ELG1-dependent DNA repair in human embryonic kidney (HEK293T) cells expressing luciferase-tagged ELG1; HEK293T ELG1-luciferase reporter, luminescence, 16 h; DNA damage induced by 5-fluorouridine; Potency, µM (series often up to 46.1 µM), for inactives: top-dose activity change, negative = inhibition, hits mostly inhibitors; AID 504467, 2011; 330,000 compounds, 2.3% hits; note: % is set by controls: 0 for no effect and ±100 for the full control effect; nearly all actives have a fitted effect of over 55% in size
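Step one: seed 2,000 cells per well. Step two: pin-transfer compound or DMSO alongside 5-fluorouridine. Step three: incubate 16 hr, 37 °C, 5% CO2. Step four: add ONE-Glo, wait 30 min, read luminescence.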
Rab9 promoter act – qHTS Assay for Rab9 Promoter Activators. Huh7 Rab9 promoter-luciferase reporter, luminescence, 24 h. Potency, µM (top dose mostly 9.22 µM), for inactives: at the highest dose activation, negative = inhibition, usual class: activators. 320,000 compounds, 2.8% hits; note: % of control where 0% means no effect; nearly all actives have a fitted effect of over 60% in size
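Huh7 cells stably carrying a Rab9 promoter-luciferase reporter, 1500 cells per well in OP-MEM I with 10% FBS, treated with compound 24 hours at 37C. Luciferase activity read by luminescence after 10 minutes with Amplite reagent.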
ELG1 genotoxic – qHTS screen for small molecules that induce genotoxicity in human embryonic kidney (HEK293T) cells expressing luciferase-tagged ELG1; Potency, µM (series often up to 46 µM), for inactives: at the top dose activity change, positive = activation, hits mostly activators; HEK293T ELG1-luciferase reporter, luminescence, 16 h; AID 504466, 2011; 330,000 compounds, 1.3% hits; note: % of control where 0% means no effect; nearly all actives have a fitted effect of over 60% in size
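Step 1: seed 2,000 HEK293T ELG1-luciferase cells per well. Step 2: add compound or DMSO, incubate 16 hr at 37 °C. Step 3: ONE-Glo, 30 min at room temperature, read luminescence.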
ELG1 FLuc counter – qHTS screen for small molecules that inhibit ELG1-dependent DNA repair: Hit Confirmation in Cell-Based Luciferin Assay; Potency, µM (titrated, usually from 46.1 µM), without a hit: at the highest dose activity change, negative = inhibition, usual class: inhibitors; cell-free firefly luciferase luminescence counter-screen, ViewLux; 350 compounds, 3% hits; shares compounds with ELG1 repair inh; note: % is set by controls: 0 for no effect and ±100 for the full control effect
ELG1-Luc inh – HTS assay for small molecules that inhibit ELG1-dependent DNA repair in human embryonic kidney (HEK293T) cells expressing luciferase-tagged ELG1: Hit Confirmation | shares compounds with ELG1 repair inh | 670 compounds, 68% hits | HEK293T ELG1-luciferase levels, luminescence; cells co-treated with 5-fluorouridine | Potency, µM (highest dose often 46.1 µM), for the others: top-dose activity change, negative = inhibition, usual class: inhibitors; note: % is set by controls: 0 for no effect and ±100 for the full control effect; nearly all actives have a fitted effect of over 55% in size
ELG1 MMS Luc – confirmation of human ELG1 repair inhibitors, MMS stimulated | shares compounds with ELG1 repair inh | HEK293T luciferase-tagged ELG1 level, MMS stimulated | Potency, µM (series often up to 46.1 µM), without a hit: at the highest dose activity change, negative = inhibition, most hits filed as inhibitors | 670 compounds, 53% hits | AID 624249; note: % is set by controls: 0 for no effect and ±100 for the full control effect; nearly all actives have a fitted effect of over 60% in size
ELG1 5FU viab – qHTS screen for small molecules that inhibit ELG1-dependent DNA repair: Hit Confirmation with 5FU Viability; 670 tested, under 10 active; Potency, µM (titrated, usually from 46.1 µM), without a hit: top-dose activity change, negative = viability loss, usual class: cytotoxic; AID 624250, 2012; shares compounds with ELG1 repair inh; cell viability with 5-FU, ELG1-dependent repair;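 note: ELG1-luc HEK293T cells cotreated with 5-fluorouridine at 10 µM final; viability measured 16 h after compound addition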
ELG1 MMS cell – qHTS screen for small molecules that inhibit ELG1-dependent DNA repair: Hit Confirmation with MMS Viability | shares compounds with ELG1 repair inh | Cell viability with MMS, ELG1-dependent DNA repair | Potency, µM (doses to about 46.1 µM), without a hit: at the highest dose activity change, negative = viability loss, hits mostly cytotoxic | 670 compounds, 33% hits;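 note: ELG1-luc HEK293T cells co-treated with 10 µM MMS; viability read 16 h after compound addition; % is set by controls: 0 for no effect and ±100 for the full control effect; nearly all actives have a fitted effect of over 60% in size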
Cell viab unstim – qHTS screen for small molecules that inhibit ELG1-dependent DNA repair: Hit Confirmation with Unstimulated Viability Assay | shares compounds with ELG1 repair inh | cell viability counter-screen, unstimulated, luminescence | 900 compounds, 8% hits | Potency, µM (top dose mostly 45.9 µM), for the others: at the highest dose activity change, negative = loss of viability, actives largely listed as cytotoxic;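 note: compound exposure lasted 16 hours before reading; % is set by controls: 0 for no effect and ±100 for the full control effect; nearly all actives have a fitted effect of over 55% in size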
FLuc enzyme – qHTS screen for small molecules that inhibit ELG1-dependent DNA repair: Hit Confirmation in Biochemical Luciferin Assay; AID 624253, 2012; shares compounds with ELG1 repair inh; purified firefly luciferase, luminescence counter-screen; Potency, µM (top dose mostly 57.5 µM), for the others: at the top dose activity, negative = inhibition, actives largely listed as inhibitors; 350 compounds, 10% hits; note: % is set by controls: 0 for no effect and ±100 for the full control effect
Numbers without * were called inactive; ? = inconclusive; . = no result given; [ ] = dose if it differs, or a comment. In the library only some 9.4% were active in any assay of this set; here they are far more common. Calls come from the whole dose curve; as a rule, active = well fitted curve in the direction sought with a large enough effect; inconclusive = small, poorly fitted or top-dose-only effect, or another doubt; inactive = no such curve, though single readings can be large; an effect the other way counts as inactive or inconclusive. Potency is the fitted concentration of half-maximal effect.

SMILES	FLuc modulator	SMN2 splice enh	NPC1 promoter act	ELG1 repair inh	Rab9 promoter act	ELG1 genotoxic	ELG1-Luc inh	ELG1 MMS Luc	ELG1 5FU viab	ELG1 MMS cell	Cell viab unstim	others
COc1ccc(/C=N/NC(=O)c2ccoc2C)cc1CN1CCN(c2ccc(F)cc2)CC1	?	.	9%	2.6µM*	16%	-2%	2.5µM*	-10%	?	-1%	?
O=C(Nc1ccncc1)c1ccccc1Cl	-11%	.	-1%	-2%	-5%	-6%	.	.	.	.	.
Cc1ccc(NC(=O)c2nc[nH]c2C(=O)NCCCCNC(=O)c2[nH]cnc2C(=O)Nc2ccc(C)cc2)cc1	.	.	.	0.73µM*	.	-4%	1.3µM*	1.8µM*	-23%	?	-12%	ELG1 FLuc counter=0%;FLuc enzyme=-3%
COc1ccc(NC(=O)c2cc(-c3cc(OC)c(OC)c(OC)c3)nc3ccccc23)cc1OC	?	.	4%	1.8µM*	3%	-7%	1.1µM*	20µM*	?	?	-13%
O=C(Nc1ccc(N2CCN(Cc3ccccc3F)CC2)cc1)c1ccc([N+](=O)[O-])o1	-2%	.	-8%	2.6µM*	6%	2%	4µM*	4.4µM*	7%	6.3µM*	-18%
O=C(C1=C[C@H](c2ccc(Br)cc2)C[C@H](OCc2ccc(CO)cc2)O1)N1CCN(Cc2ccc3c(c2)OCO3)CC1	0%	.	-2%	9.2µM*	-5%	-14%	7.9µM*	?	?	-6%	?	ELG1 FLuc counter=?;FLuc enzyme=-9%
Cc1ccc(NC(=O)C2CCN(c3ncnc4c3nc3n4CCCCC3)CC2)cc1Cl	-7%	.	-1%	2.3µM*	-1%	-12%	10µM*	18µM*	?	-14%	?	ELG1 FLuc counter=-1%;FLuc enzyme=0%
CCOCCCn1c(SCC(=O)Nc2ccccc2Cl)nc2c(oc3ccccc32)c1=O	-1%	-9%	.	.	.	.	.	.	.	.	.
CCN(Cc1ccccc1)C(=O)c1nc(-c2cccc(F)c2)n2c1CCCCC2	-7%	.	.	.	.	.	.	.	.	.	.
COc1cc(C(=O)NCc2ccccc2)cc(Br)c1OC	-3%	14%	-7%	3.7µM*	-1%	0%	?	-6%	?	12%	6%
COc1ccc2nc(NC(=O)c3ccccc3-c3ccccc3C(=O)O)sc2c1	?	-1%	-1%	-9%	-12%	6%	.	.	.	.	.
COc1ccc2cc3c(N)nn(C(=O)c4ccccc4Cl)c3nc2c1	?	-47%	0%	0.65µM*	11%	-8%	0.79µM*	4µM*	7%	-1%	?	ELG1 FLuc counter=?;FLuc enzyme=-9%
CCC(O)c1nc2ccccc2n1Cc1cc(C)ccc1C (centres undefined)	-1%	-3%	.	.	.	.	.	.	.	.	.
COc1cccc(OC)c1C(=O)Nc1cccc(NC(=O)c2cccs2)c1	?	.	13%	-26%	9%	-22%	.	.	.	.	.
CCOc1ccc(C(=O)NCCn2cc(SCC(=O)Nc3ccccc3)c3ccccc32)cc1	?	-17%	.	.	.	.	.	.	.	.	.
C=CCCCC	.	-8%	.	.	.	.	.	.	.	.	.
CC(=O)OCC1=C[C@H]2[C@@H]3C(C)(C)[C@]3(OC(C)=O)C[C@@H](C)[C@]2(O)[C@@H]2C=C(C)C(=O)[C@@]2(O)C1	.	.	.	.	.	.	.	.	.	.	?
CCOc1cc(/C=N/Nc2cc(C)nc(-n3nc(C)cc3C)n2)ccc1O	-1%	.	-42%	2.6µM*	-41%	0%	6.3µM*	?	?	?	?
CC(C)(C)OC(=O)C[C@@H]1C/C=C\C[C@@H](CC(=O)N(CCO)Cc2ccccc2)C(=O)NC[C@H](c2ccccc2)OC1=O	.	.	.	1.5µM*	.	-13%	13µM*	7.9µM*	11%	?	?
O=C(Nc1ccncc1)C1CC1c1ccccc1 (centres undefined)	2%	-38%	-2%	0.15µM*	-13%	-1%	?	14µM*	-1%	16µM*	-2%	ELG1 FLuc counter=0%;FLuc enzyme=-5%
C[C@H](NC(=O)c1ccc(Cl)c(Cl)c1)c1ccc(-c2ccccc2)cc1	.	1%[9.22 µM]	.	.	.	.	.	.	.	.	.
